Assays:
Assay in all cases: DAPPL (digital affinity profiling via proximity ligation, sequencing); 10 mM Tris-HCl pH 7.5, 50 mM NaCl, 1 mM DTT, 4% glycerol, room temperature, 30 min; GST-TFs on glutathione beads, 16-mer random dsDNA library, 0.1% formaldehyde crosslink after washing; high values mean tight binding
Conditions in all cases: protein: recombinant; tags: N-terminal GST; dsDNA, one strand shown
FLI1 = biological target: T1, FLI1 (Homo sapiens, UniProt Q01543 1-452)
T1 sequence: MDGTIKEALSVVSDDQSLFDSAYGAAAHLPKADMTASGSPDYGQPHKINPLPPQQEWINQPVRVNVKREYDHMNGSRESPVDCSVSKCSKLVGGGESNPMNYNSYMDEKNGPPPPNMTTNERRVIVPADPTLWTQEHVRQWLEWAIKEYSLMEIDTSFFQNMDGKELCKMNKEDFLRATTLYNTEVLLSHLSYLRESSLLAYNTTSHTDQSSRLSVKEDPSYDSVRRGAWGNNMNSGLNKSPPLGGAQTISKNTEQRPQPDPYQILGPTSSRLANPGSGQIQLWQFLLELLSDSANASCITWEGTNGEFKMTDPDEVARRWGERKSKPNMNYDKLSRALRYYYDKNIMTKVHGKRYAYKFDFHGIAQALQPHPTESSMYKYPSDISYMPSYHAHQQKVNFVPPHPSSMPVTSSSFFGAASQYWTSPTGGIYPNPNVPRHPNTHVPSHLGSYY
Outline: (§1)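 Beads coated with glutathione captured GST-fused human transcription factors that had been expressed in yeast, and the factors were then given DNA barcodes and pooled with a tag-only sample. The pools were incubated with 200 nmole of a random double-stranded 16-mer DNA library in Tris/NaCl/DTT/glycerol buffer for 30 min at room temperature, washed, crosslinked with 0.1% formaldehyde and proximity-ligated with BsaI/T4 ligase at 37 °C for 1 h. PCR amplification and Illumina NextSeq500 sequencing came last. Binding signal is each hexamer's read frequency for a factor divided by its frequency for the tag-only sample.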

ELK1 = biological target: T2, ELK1 (Homo sapiens, UniProt P19419 1-428)
T2 sequence: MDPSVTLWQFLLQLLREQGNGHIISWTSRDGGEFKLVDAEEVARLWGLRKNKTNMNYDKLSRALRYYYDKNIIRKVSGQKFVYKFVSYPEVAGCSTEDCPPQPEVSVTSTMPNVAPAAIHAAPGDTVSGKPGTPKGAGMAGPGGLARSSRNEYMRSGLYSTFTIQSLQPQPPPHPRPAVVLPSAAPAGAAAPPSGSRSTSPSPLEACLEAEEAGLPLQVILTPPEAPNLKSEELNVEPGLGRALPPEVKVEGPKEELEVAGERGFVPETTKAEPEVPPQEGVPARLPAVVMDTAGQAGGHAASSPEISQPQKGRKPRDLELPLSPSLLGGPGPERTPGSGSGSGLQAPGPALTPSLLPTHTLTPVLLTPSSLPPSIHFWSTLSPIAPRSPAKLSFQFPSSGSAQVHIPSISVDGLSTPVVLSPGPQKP
Outline: as §1

GABPA = biological target: T3, GABPA (Homo sapiens, UniProt Q06546 1-454)
T3 sequence: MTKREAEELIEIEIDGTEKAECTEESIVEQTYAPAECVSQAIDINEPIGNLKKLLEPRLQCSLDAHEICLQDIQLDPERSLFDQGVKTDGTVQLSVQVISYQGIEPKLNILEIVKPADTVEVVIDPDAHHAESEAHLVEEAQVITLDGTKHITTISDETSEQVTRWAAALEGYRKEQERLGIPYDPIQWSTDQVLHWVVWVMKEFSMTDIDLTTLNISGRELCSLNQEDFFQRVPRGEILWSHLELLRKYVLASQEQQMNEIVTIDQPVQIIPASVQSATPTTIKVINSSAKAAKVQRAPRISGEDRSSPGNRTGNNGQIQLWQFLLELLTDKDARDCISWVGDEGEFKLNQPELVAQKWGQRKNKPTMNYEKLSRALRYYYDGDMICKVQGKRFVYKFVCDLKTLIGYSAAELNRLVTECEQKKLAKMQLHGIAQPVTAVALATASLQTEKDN
Outline: as §1

ERG = biological target: T4, ERG (Homo sapiens, UniProt P11308 1-479)
T4 sequence: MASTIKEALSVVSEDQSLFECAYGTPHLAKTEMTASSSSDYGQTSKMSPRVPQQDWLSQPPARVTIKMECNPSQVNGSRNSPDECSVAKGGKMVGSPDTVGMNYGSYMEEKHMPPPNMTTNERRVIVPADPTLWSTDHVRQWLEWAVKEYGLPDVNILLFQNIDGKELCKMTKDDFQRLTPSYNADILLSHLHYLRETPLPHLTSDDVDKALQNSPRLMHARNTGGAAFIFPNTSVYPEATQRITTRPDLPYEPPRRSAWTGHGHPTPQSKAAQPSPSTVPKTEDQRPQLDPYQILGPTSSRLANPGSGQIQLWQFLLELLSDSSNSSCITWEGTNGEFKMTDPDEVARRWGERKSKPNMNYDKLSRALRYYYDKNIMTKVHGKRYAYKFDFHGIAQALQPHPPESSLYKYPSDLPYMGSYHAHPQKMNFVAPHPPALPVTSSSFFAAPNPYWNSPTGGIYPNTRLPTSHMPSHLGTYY
Outline: as §1

ELF1 = ELF1 (Homo sapiens, UniProt P32519 1-619)
Outline: as §1

EHF = biological target: T5, EHF (Homo sapiens, UniProt Q9NZC4 1-300)
T5 sequence: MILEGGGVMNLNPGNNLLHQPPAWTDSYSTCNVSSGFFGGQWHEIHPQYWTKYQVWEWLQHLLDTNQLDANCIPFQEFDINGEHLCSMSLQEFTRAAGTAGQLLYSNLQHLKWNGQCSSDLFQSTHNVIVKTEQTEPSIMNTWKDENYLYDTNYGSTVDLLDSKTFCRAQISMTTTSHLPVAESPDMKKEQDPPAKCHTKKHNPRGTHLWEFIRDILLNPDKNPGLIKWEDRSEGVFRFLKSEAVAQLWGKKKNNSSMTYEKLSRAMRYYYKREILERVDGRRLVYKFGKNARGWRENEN
Outline: as §1

SPI1 [1] = biological target: SPI1 (Homo sapiens, UniProt P17947 1-270)
Outline: as §1

SPIB = SPIB (Homo sapiens, UniProt Q01892 1-262)
Outline: as §1

ELK3 = biological target: T6, ELK3 (Homo sapiens, UniProt P41970 1-407)
T6 sequence: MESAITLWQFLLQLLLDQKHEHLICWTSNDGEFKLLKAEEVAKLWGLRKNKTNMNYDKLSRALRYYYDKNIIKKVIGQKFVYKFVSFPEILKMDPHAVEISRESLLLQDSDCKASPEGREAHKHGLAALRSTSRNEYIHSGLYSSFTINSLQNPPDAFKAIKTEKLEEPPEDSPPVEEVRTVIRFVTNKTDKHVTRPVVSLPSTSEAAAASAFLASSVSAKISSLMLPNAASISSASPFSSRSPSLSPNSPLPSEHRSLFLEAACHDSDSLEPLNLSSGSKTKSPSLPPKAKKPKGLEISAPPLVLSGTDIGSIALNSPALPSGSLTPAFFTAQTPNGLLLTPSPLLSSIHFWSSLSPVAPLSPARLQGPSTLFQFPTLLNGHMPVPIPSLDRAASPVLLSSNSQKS
Outline: as §1

SPI1 [2] = biological target: SPI1 (Homo sapiens, UniProt P17947 1-270); remark: listed apart in the source
Outline: as §1

Chain of SPIB (Q01892 whole entry): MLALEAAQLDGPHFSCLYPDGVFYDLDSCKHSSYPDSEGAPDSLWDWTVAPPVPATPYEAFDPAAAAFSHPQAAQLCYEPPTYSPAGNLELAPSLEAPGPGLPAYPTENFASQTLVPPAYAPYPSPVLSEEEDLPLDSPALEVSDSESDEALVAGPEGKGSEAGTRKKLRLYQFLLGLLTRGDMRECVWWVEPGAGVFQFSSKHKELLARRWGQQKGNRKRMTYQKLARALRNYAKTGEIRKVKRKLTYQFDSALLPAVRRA
Chain of ELF1 (P32519 whole entry): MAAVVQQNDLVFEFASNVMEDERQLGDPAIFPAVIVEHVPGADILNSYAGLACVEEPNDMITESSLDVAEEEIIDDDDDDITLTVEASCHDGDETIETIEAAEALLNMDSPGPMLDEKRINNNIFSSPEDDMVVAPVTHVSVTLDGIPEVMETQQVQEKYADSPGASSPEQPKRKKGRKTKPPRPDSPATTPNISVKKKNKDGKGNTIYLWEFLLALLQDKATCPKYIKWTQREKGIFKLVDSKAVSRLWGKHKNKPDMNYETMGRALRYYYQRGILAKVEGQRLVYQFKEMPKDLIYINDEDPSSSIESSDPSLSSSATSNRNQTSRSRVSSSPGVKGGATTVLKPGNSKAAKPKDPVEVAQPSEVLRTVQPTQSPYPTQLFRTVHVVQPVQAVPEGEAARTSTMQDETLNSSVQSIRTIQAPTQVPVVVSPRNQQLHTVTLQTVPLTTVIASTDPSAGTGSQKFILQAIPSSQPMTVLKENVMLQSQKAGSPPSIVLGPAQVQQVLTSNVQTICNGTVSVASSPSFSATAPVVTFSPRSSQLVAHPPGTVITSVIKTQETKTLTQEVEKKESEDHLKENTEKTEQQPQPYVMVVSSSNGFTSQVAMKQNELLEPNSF

## TTCACT
FLI1
  binding signal: 1.22 fold enrichment (6-mer frequency, TF over GST control)
ELK1
  binding signal: 1.32 fold enrichment (6-mer frequency, TF over GST control)
GABPA
  binding signal: 1.33 fold enrichment (6-mer frequency, TF over GST control)
ERG
  binding signal: 1.36 fold enrichment (6-mer frequency, TF over GST control)
ELF1
  binding signal: 1.43 fold enrichment (6-mer frequency, TF over GST control)
EHF
  binding signal: 1.32 fold enrichment (6-mer frequency, TF over GST control)
SPI1 [1]
  binding signal: 1.33 fold enrichment (6-mer frequency, TF over GST control)
SPIB
  binding signal: 1.24 fold enrichment (6-mer frequency, TF over GST control)
ELK3
  binding signal: 1.37 fold enrichment (6-mer frequency, TF over GST control)

## TCCGGT
FLI1
  binding signal: 3.61 fold enrichment (6-mer frequency, TF over GST control)
ELK1
  binding signal: 3.83 fold enrichment (6-mer frequency, TF over GST control)
GABPA
  binding signal: 3.5 fold enrichment (6-mer frequency, TF over GST control)
ERG
  binding signal: 4.63 fold enrichment (6-mer frequency, TF over GST control)
ELF1
  binding signal: 3.46 fold enrichment (6-mer frequency, TF over GST control)
EHF
  binding signal: 3.67 fold enrichment (6-mer frequency, TF over GST control)
SPI1 [2]
  binding signal: 3.58 fold enrichment (6-mer frequency, TF over GST control)
SPIB
  binding signal: 3.58 fold enrichment (6-mer frequency, TF over GST control)
ELK3
  binding signal: 4.4 fold enrichment (6-mer frequency, TF over GST control)

## CTTGCG
FLI1
  binding signal: 1.44 fold enrichment (6-mer frequency, TF over GST control)
ELK1
  binding signal: 1.42 fold enrichment (6-mer frequency, TF over GST control)
GABPA
  binding signal: 1.32 fold enrichment (6-mer frequency, TF over GST control)
ERG
  binding signal: 1.35 fold enrichment (6-mer frequency, TF over GST control)
ELF1
  binding signal: 1.39 fold enrichment (6-mer frequency, TF over GST control)
EHF
  binding signal: 1.41 fold enrichment (6-mer frequency, TF over GST control)
SPI1 [1]
  binding signal: 1.34 fold enrichment (6-mer frequency, TF over GST control)
SPIB
  binding signal: 1.4 fold enrichment (6-mer frequency, TF over GST control)
ELK3
  binding signal: 1.44 fold enrichment (6-mer frequency, TF over GST control)

## TAATGC
FLI1
  binding signal: 1.26 fold enrichment (6-mer frequency, TF over GST control)
ELK1
  binding signal: 1.22 fold enrichment (6-mer frequency, TF over GST control)
GABPA
  binding signal: 1.26 fold enrichment (6-mer frequency, TF over GST control)
ERG
  binding signal: 1.18 fold enrichment (6-mer frequency, TF over GST control)
ELF1
  binding signal: 1.16 fold enrichment (6-mer frequency, TF over GST control)
EHF
  binding signal: 1.22 fold enrichment (6-mer frequency, TF over GST control)
SPI1 [1]
  binding signal: 1.1 fold enrichment (6-mer frequency, TF over GST control)
SPIB
  binding signal: 1.24 fold enrichment (6-mer frequency, TF over GST control)
ELK3
  binding signal: 1.29 fold enrichment (6-mer frequency, TF over GST control)

## TTGATA
FLI1
  binding signal: 1.23 fold enrichment (6-mer frequency, TF over GST control)
ELK1
  binding signal: 1.29 fold enrichment (6-mer frequency, TF over GST control)
GABPA
  binding signal: 1.31 fold enrichment (6-mer frequency, TF over GST control)
ERG
  binding signal: 1.17 fold enrichment (6-mer frequency, TF over GST control)
ELF1
  binding signal: 1.24 fold enrichment (6-mer frequency, TF over GST control)
EHF
  binding signal: 1.14 fold enrichment (6-mer frequency, TF over GST control)
SPI1 [1]
  binding signal: 1.14 fold enrichment (6-mer frequency, TF over GST control)
SPIB
  binding signal: 1.08 fold enrichment (6-mer frequency, TF over GST control)
ELK3
  binding signal: 1.01 fold enrichment (6-mer frequency, TF over GST control)

## TATCGA
FLI1
  binding signal: 1.36 fold enrichment (6-mer frequency, TF over GST control)
ELK1
  binding signal: 1.28 fold enrichment (6-mer frequency, TF over GST control)
GABPA
  binding signal: 1.32 fold enrichment (6-mer frequency, TF over GST control)
ERG
  binding signal: 1.36 fold enrichment (6-mer frequency, TF over GST control)
ELF1
  binding signal: 1.36 fold enrichment (6-mer frequency, TF over GST control)
EHF
  binding signal: 1.35 fold enrichment (6-mer frequency, TF over GST control)
SPI1 [1]
  binding signal: 1.34 fold enrichment (6-mer frequency, TF over GST control)
SPIB
  binding signal: 1.25 fold enrichment (6-mer frequency, TF over GST control)
ELK3
  binding signal: 1.34 fold enrichment (6-mer frequency, TF over GST control)

## ATCGAA
FLI1
  binding signal: 1.11 fold enrichment (6-mer frequency, TF over GST control)
ELK1
  binding signal: 1.12 fold enrichment (6-mer frequency, TF over GST control)
GABPA
  binding signal: 1.1 fold enrichment (6-mer frequency, TF over GST control)
ERG
  binding signal: 1.1 fold enrichment (6-mer frequency, TF over GST control)
ELF1
  binding signal: 1.14 fold enrichment (6-mer frequency, TF over GST control)
EHF
  binding signal: 1.16 fold enrichment (6-mer frequency, TF over GST control)
SPI1 [1]
  binding signal: 1.13 fold enrichment (6-mer frequency, TF over GST control)
SPIB
  binding signal: 1.18 fold enrichment (6-mer frequency, TF over GST control)
ELK3
  binding signal: 1.08 fold enrichment (6-mer frequency, TF over GST control)
